{"source": "PubChem BioAssay AID2685", "about": "(National Center for Advancing Translational Sciences (NCATS), 2010)", "note": "Among all 320,000 compounds or so, about 2,100 (0.66%) were called active. Another 53% or so got no clear call; they are omitted. The sample holds actives, similar compounds and a random draw of the others, so the mix is not that of the screen. Calls come from the whole dose curve; as a rule, active = well fitted inhibition curve with a large enough effect in the signal ratio, with a control signal flat (not every such curve was filed as active); inconclusive = small, poorly fitted or top-dose-only effect, or effect the other way, or a change in a side signal; inactive = flat fitted curve, though single readings scatter; the % refers to the signal ratio. Potency is the fitted concentration of half-maximal effect."}
{"test": "qHTS Assay for Lipid Storage Modulators in Drosophila S3 Cells;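 for cell number change: cells counted by Cell Tracker Red CMTPX staining in the red channel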; for lipid storage change, negative = inhibition: % is set by controls: 0 for no effect and ±100 for the full control effect", "details": "BODIPY lipid droplet fluorescence, 18-24 h, cells fed with added oleic acid; cell number change: measured here: cell count max response; series mostly up to 46.1 µM; lipid storage change, negative = inhibition: at the top concentration", "outline": "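Laser-scanning cytometry quantifies lipid droplet accumulation (500–530 nm total intensity; droplet/cell object ratio) in oleic acid-fed (400 uM added) Drosophila S3 cells treated with a concentration series. 20 uM Triacsin C defined 100% inhibition.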", "units": {"cell number change": "%"}}
{"smiles": "CCOC(=O)c1cc(CC)sc1/N=C/c1c(O)ccc2ccccc12", "lipid storage change, negative = inhibition": "21.6% (inactive)", "cell number change": 1.95}
{"smiles": "COCCCNCCCOc1ccc(C)cc1Br", "lipid storage change, negative = inhibition": "9.41% (inactive)", "cell number change": -14.3}
{"smiles": "CN1/C(=C\\C(=O)C(F)F)C(C)(C)c2ccccc21", "outcome": "inactive"}
{"smiles": "CCC(=O)Nc1cc(=O)[nH]c2ncnn12", "lipid storage change, negative = inhibition": "-8.63% (inactive)", "cell number change": -14.7}
{"smiles": "COc1ccccc1NS(=O)(=O)c1ccc2oc(SCc3ccc(F)cc3)nc2c1", "lipid storage change, negative = inhibition": "-11.7% (inactive)", "cell number change": -19.8}
{"smiles": "CCOC(=O)N1CCN(C(=O)CCCCCn2c(=S)[nH]c3ccsc3c2=O)CC1", "lipid storage change, negative = inhibition": "14.1% (inactive)", "cell number change": 6.09}
{"smiles": "Oc1[nH]c2ccccc2c1N=Nc1ncnc2c1oc1ccccc12", "lipid storage change, negative = inhibition": "-11.9% (inactive)", "cell number change": 8.73}
{"smiles": "COCCn1c(C(F)(F)F)ccc(NC(=O)c2ccccc2)c1=O", "Potency": "8.2 µM (active)", "cell number change": 27.8}
{"smiles": "COc1ccc(CNC(=O)OCCN2CCN(S(=O)(=O)c3ccc(C)cc3)CCC2=O)cc1", "lipid storage change, negative = inhibition": "1.09% (inactive)", "cell number change": 22.9}
{"smiles": "O=C(COC(=O)c1ccc(Br)c(S(=O)(=O)N2CCOCC2)c1)NCC1CCCO1", "note": "(centres undefined)", "Potency": "0.58 µM (active)", "cell number change": -0.879}
{"smiles": "COC(=O)c1ccc(C2C(C(=O)OCC(C)C)=C(C)N=C3SCCC(=O)N32)cc1", "note": "(centres undefined)", "lipid storage change, negative = inhibition": "-0.0854% (inactive)", "cell number change": -2.78}
{"smiles": "CC(C)(C)OC(=O)N1CCN(c2ccc(NC(=O)c3ccco3)cc2)CC1", "Potency": "3.26 µM (active)", "cell number change": 4.03}
{"smiles": "COc1cc(OC)cc(C(=O)NCC(=O)OCC(=O)c2cc(OC)ccc2OC)c1", "Potency": "23.1 µM (active)", "cell number change": -7.21}
{"smiles": "CC(C)(C)NC(=O)Cn1ccc(=N)c2ccccc21", "lipid storage change, negative = inhibition": "0.397% (inactive)", "cell number change": -1.29}
{"smiles": "COc1ccc(O)c(-c2cc(-c3ccccc3[N+](=O)[O-])[nH]n2)c1", "lipid storage change, negative = inhibition": "7.36% (inactive)", "cell number change": -1.9}
{"smiles": "CCCCc1nnc(NC(=O)C(C)Sc2nc(O)c(Cc3ccccc3)c(=O)[nH]2)s1", "note": "(centres undefined)", "lipid storage change, negative = inhibition": "-12.5% (inactive)", "cell number change": -6.85}
{"smiles": "CC1=CC(C)(C)N(C(=O)CSc2nnc(N)s2)c2cc(C)c(C)cc21", "lipid storage change, negative = inhibition": "9.13% (inactive)", "cell number change": 6.05}
{"smiles": "COc1ccccc1N(CCC#N)C(=O)CSc1nc(-c2ccccc2)cn1N", "lipid storage change, negative = inhibition": "21.1% (inactive)", "cell number change": -6.12}
{"smiles": "Cc1ccc(C(=O)N2CCN(c3ccc(NC(=O)c4ccc5c(c4)OCCO5)cc3)CC2)cc1", "outcome": "inactive"}
{"smiles": "CCOc1ccc(CC(C(=O)NN)C(=O)NN)cc1CN(C)C", "Potency": "18.4 µM (active)", "cell number change": -6.71}
{"smiles": "Cc1cccc(OCC(=O)NCc2cc(C)nc3ccccc23)c1", "lipid storage change, negative = inhibition": "5.62% (inactive)", "cell number change": -5.05}
{"smiles": "C/C(=N\\NC(=O)c1c([N+](=O)[O-])c(C)nn1C)c1ccc(NC(=O)C2CCCC2)cc1", "lipid storage change, negative = inhibition": "-5.01% (inactive)", "cell number change": 5.28}
{"smiles": "CCCOC(=O)c1ccc(OCC(O)CN2CCN(C(=O)c3ccccc3)CC2)cc1", "note": "(centres undefined)", "lipid storage change, negative = inhibition": "13.2% (inactive)", "cell number change": 0.922}
{"smiles": "CCCC(C(=O)NC1CCCC1)N(C(=O)c1snc(C(N)=O)c1N)c1ccc(F)cc1", "note": "(centres undefined)", "lipid storage change, negative = inhibition": "23.9% (inactive)", "cell number change": -10.5}
{"smiles": "O=C(Cc1ccccc1)N/N=C/c1ccc[nH]1", "lipid storage change, negative = inhibition": "1.93% (inactive)", "cell number change": 7.79}
{"smiles": "COc1cccc(N2C(=O)C3CCCN3C2c2cccs2)c1", "note": "(centres undefined)", "lipid storage change, negative = inhibition": "-10.3% (inactive)"}
{"smiles": "Nc1c(N(CCC2=CCCCC2)C(=O)C2CC2)c(=O)[nH]c(=O)n1Cc1ccccc1", "outcome": "inactive", "cell number change": 10.2}
{"smiles": "CCC(=O)Nc1nc(C)c(-c2csc(Nc3cccc(C(=O)O)c3)n2)s1", "outcome": "inactive", "cell number change": 10.2}
{"smiles": "CCC(C)(C)NC(=O)C(c1ccc(O)cc1)N(CCOC)C(=O)CCC(=O)Nc1nccs1", "note": "(centres undefined)", "lipid storage change, negative = inhibition": "-16.7% (inactive)", "cell number change": -13.3}
{"smiles": "Cc1ccc(NS(=O)(=O)c2ccc3c(c2)N(C)CCO3)cc1", "outcome": "inactive", "cell number change": 5.66}
{"smiles": "Cc1ccccc1NC(=O)Cc1nnc(N)s1", "outcome": "inactive", "cell number change": -0.0956}
{"smiles": "CC(C)c1nnc(NC(=O)c2ccc3ccccc3c2)s1", "lipid storage change, negative = inhibition": "-9.44% (inactive)", "cell number change": -0.433}
{"smiles": "C/C(=N\\NC(=O)c1ccc(F)cc1)c1cccc(NC(=O)c2cccc(F)c2)c1", "lipid storage change, negative = inhibition": "-24.1% (inactive)", "cell number change": 11.9}
{"smiles": "O=C(Nc1ccccc1C(=O)NCCCN1CCOCC1)c1ccccc1", "outcome": "inactive", "cell number change": 15.2}
{"smiles": "NC(=O)Cn1nc([N+](=O)[O-])nc1Oc1ccccc1C(=O)N1CCOCC1", "Potency": "14.6 µM (active)", "cell number change": -24.1}
{"smiles": "CCOc1ccc2ccccc2c1/C=N/NC(=O)c1ccncc1", "outcome": "inactive", "cell number change": 6.87}
{"smiles": "Cc1ccc2c(n1)CC(C)(C)C/C2=N\\O", "lipid storage change, negative = inhibition": "2.92% (inactive)", "cell number change": 3.94}
{"smiles": "Cc1c(NC(=O)CSc2nnc(C(C)Oc3ccc(Cl)cc3)n2-c2ccccc2)c(=O)n(-c2ccccc2)n1C", "note": "(centres undefined)", "lipid storage change, negative = inhibition": "6.38% (inactive)", "cell number change": 8.96}
{"smiles": "Cc1c(C(=O)OCC(=O)NCc2ccco2)oc2ccccc12", "lipid storage change, negative = inhibition": "6.66% (inactive)", "cell number change": -15.4}
{"smiles": "CN(C)c1cc(Nc2ccc(O)cc2)c([N+](=O)[O-])c2nonc12", "lipid storage change, negative = inhibition": "-2.02% (inactive)", "cell number change": 4.46}
{"smiles": "CCCCn1c(=O)[nH]c(=O)c2c1nc(Cn1ncc(Cl)c(Cl)c1=O)n2CCC", "Potency": "9.2 µM (active)", "cell number change": -17.5}
{"smiles": "CCCC[C@@H]1CNC(=O)C(=O)N1CCc1cc(C(F)(F)F)cc(C(F)(F)F)c1", "lipid storage change, negative = inhibition": "0.436% (inactive)", "cell number change": 3.93}
{"smiles": "CCn1cc(CNC(=O)/C=C/c2ccc([N+](=O)[O-])cc2)cn1", "lipid storage change, negative = inhibition": "-8.69% (inactive)", "cell number change": -8.84}
{"smiles": "CC(C)(C)c1nc(CN2CCCCC2)cc(CN2CCCCC2)c1O", "Potency": "20.6 µM (active)", "cell number change": -1.12}
{"smiles": "N/C(=N/O)c1nc(N2CCCC2)nc(N2CCCC2)n1", "lipid storage change, negative = inhibition": "11.2% (inactive)", "cell number change": 6.44}
{"smiles": "CC1=C(C(=O)N(C)C)C(c2ccc(Cl)c(Cl)c2)NC(=O)N1", "note": "(centres undefined)", "Potency": "3.66 µM (active)", "cell number change": -24.5}
